Source: PMC7862700, “An all-to-all approach to the identification of sequence-specific readers for epigenetic DNA modifications on cytosine”

What was measured:
Assay in all cases: DAPPL (digital affinity profiling via proximity ligation, sequencing); 10 mM Tris-HCl pH 7.5, 50 mM NaCl, 1 mM DTT, 4% glycerol, room temperature, 30 min; GST-TFs on glutathione beads, 16-mer random dsDNA library, 0.1% formaldehyde crosslink after washing; high values mean tight binding
[1] = target: T1, FEV (Homo sapiens, UniProt Q99581 1-238); details: protein: recombinant; tags: N-terminal GST; dsDNA, one strand shown
T1 sequence: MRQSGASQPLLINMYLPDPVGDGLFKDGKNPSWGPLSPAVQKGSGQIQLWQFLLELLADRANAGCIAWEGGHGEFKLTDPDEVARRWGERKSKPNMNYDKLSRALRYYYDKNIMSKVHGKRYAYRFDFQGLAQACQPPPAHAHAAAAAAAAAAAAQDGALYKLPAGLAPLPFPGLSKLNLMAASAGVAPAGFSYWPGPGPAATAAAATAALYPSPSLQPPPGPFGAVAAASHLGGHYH
Method in brief: (§1)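 Human transcription factors were made in yeast as GST fusions, captured on glutathione beads and barcoded with DNA. With a tag-only sample included, the pool was incubated with 200 nmole of a random double-stranded 16-mer DNA library in Tris/NaCl/DTT/glycerol buffer at room temperature for 30 min, then crosslinked with 0.1% formaldehyde after washing, ligated by proximity, amplified and sequenced. For binding signal, each hexamer's read frequency for a factor is divided by its frequency for the tag-only sample.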

[2] = target: ETV5 (Homo sapiens, UniProt P41161 1-510); details: protein: recombinant; tags: N-terminal GST; dsDNA, one strand shown
Method in brief: as §1

[3] = target: HSF1 (Homo sapiens, UniProt Q00613 1-529); details: protein: recombinant; tags: N-terminal GST; chain copies: 3; dsDNA, one strand shown
Method in brief: as §1

[4] = target: T2, SPIC (Homo sapiens, UniProt Q8N5J4 1-248); details: protein: recombinant; tags: N-terminal GST; dsDNA, one strand shown
T2 sequence: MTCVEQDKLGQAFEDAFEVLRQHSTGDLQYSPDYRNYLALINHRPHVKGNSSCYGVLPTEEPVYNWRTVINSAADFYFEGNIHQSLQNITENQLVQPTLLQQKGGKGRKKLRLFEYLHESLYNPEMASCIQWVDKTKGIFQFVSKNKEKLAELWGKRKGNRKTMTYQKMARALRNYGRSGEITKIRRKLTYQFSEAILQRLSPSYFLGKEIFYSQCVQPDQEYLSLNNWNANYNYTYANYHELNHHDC
Method in brief: as §1

[5] = target: ELF4 (Homo sapiens, UniProt Q99607 1-663); details: protein: recombinant; tags: N-terminal GST; dsDNA, one strand shown
Method in brief: as §1

[6] = target: T3, ELK4 (Homo sapiens, UniProt P28324-2 1-405); details: protein: recombinant; tags: N-terminal GST; dsDNA, one strand shown
T3 sequence: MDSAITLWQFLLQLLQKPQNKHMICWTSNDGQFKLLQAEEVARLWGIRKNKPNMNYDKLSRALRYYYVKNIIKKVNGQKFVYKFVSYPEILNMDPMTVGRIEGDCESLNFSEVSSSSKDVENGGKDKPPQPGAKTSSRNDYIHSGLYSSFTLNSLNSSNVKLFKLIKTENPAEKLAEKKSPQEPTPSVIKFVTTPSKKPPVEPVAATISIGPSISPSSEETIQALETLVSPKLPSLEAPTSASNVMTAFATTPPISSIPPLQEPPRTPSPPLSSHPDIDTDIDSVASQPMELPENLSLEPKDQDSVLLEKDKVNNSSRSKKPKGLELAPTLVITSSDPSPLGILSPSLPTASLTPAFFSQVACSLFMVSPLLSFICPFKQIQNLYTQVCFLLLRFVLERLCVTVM
Method in brief: as §1

[7] = target: T4, ETV2 (Homo sapiens, UniProt O00321 1-342); details: protein: recombinant; tags: N-terminal GST; dsDNA, one strand shown
T4 sequence: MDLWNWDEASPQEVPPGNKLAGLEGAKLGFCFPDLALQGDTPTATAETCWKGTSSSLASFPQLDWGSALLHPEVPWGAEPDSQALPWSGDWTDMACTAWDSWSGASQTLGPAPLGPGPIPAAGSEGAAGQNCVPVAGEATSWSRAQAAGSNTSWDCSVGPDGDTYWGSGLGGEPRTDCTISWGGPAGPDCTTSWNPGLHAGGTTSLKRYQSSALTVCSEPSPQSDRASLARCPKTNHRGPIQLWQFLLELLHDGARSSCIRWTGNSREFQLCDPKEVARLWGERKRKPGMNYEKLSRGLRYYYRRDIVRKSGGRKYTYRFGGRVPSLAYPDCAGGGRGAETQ
Method in brief: as §1

[8] = target: T5, ELF3 (Homo sapiens, UniProt P78545 1-371); details: protein: recombinant; tags: N-terminal GST; dsDNA, one strand shown
T5 sequence: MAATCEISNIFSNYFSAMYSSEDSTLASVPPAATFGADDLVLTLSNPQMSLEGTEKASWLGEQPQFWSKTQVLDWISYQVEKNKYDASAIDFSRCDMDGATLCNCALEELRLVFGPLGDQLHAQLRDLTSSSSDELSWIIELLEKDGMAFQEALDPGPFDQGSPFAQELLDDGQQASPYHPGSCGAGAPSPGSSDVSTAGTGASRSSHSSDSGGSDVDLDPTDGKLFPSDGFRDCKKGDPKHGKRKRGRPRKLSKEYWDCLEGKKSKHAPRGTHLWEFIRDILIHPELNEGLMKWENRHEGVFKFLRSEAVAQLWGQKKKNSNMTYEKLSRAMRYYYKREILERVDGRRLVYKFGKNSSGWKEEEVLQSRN
Method in brief: as §1

[9] = target: CRX (Homo sapiens, UniProt O43186 1-299); details: protein: recombinant; tags: N-terminal GST; dsDNA, one strand shown
Method in brief: as §1

[10] = target: ETV1 (Homo sapiens, UniProt P50549 1-477); details: protein: recombinant; tags: N-terminal GST; dsDNA, one strand shown
Method in brief: as §1

[11] = target: T6, ERF (Homo sapiens, UniProt P50548 1-548); details: protein: recombinant; tags: N-terminal GST; dsDNA, one strand shown
T6 sequence: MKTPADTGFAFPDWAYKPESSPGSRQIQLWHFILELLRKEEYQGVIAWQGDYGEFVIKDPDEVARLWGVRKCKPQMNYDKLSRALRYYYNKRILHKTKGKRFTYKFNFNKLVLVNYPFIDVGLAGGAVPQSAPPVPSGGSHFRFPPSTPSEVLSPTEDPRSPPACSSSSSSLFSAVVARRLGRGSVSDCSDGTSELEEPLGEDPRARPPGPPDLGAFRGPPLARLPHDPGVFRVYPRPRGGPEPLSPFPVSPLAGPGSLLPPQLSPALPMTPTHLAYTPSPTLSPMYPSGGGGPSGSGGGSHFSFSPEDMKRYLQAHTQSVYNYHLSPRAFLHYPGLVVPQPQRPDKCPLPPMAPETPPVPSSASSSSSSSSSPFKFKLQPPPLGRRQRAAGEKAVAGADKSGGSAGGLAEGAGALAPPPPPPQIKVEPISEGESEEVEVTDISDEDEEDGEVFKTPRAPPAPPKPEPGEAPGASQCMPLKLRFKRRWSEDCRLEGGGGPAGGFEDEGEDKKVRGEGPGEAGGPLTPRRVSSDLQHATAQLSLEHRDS
Method in brief: as §1

[12] = target: T7, ETV3L (Homo sapiens, UniProt Q6ZN32 1-361); details: protein: recombinant; tags: N-terminal GST; dsDNA, one strand shown
T7 sequence: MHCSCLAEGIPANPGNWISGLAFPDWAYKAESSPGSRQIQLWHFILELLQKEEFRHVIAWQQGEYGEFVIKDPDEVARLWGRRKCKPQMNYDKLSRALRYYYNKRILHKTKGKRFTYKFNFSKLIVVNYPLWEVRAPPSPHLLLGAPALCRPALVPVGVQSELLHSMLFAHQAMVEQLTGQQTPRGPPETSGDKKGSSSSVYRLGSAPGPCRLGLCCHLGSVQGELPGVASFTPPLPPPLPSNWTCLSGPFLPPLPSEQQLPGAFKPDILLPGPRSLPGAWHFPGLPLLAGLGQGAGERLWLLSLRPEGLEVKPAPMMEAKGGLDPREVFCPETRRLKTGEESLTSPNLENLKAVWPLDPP
Method in brief: as §1

[13] = target: T8, ETS2 (Homo sapiens, UniProt P15036 1-469); details: protein: recombinant; tags: N-terminal GST; dsDNA, one strand shown
T8 sequence: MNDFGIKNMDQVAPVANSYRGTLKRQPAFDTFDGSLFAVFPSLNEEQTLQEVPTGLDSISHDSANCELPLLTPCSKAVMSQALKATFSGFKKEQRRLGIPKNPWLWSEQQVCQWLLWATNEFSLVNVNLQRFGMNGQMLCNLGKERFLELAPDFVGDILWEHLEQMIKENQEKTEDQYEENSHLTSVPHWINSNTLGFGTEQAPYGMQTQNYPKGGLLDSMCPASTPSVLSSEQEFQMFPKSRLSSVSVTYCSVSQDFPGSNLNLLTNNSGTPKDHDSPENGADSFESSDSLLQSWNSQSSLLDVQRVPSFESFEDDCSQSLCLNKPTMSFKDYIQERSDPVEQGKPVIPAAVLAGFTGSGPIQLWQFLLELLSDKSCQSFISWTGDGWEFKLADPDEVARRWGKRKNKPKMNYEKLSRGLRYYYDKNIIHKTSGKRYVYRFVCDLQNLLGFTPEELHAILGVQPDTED
Method in brief: as §1

[14] = target: T9, SPDEF (Homo sapiens, UniProt O95238 1-335); details: protein: recombinant; tags: N-terminal GST; dsDNA, one strand shown
T9 sequence: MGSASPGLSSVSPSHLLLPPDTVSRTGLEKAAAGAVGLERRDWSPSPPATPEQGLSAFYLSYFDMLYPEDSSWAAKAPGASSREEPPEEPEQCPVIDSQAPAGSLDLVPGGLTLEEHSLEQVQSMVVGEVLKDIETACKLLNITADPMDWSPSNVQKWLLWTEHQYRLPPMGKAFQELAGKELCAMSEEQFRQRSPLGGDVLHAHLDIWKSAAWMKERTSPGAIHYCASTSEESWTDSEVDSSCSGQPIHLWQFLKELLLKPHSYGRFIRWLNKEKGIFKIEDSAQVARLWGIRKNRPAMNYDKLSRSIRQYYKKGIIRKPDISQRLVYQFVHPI
Method in brief: as §1

[15] = target: T10, ETV7 (Homo sapiens, UniProt Q9Y603 1-341); details: protein: recombinant; tags: N-terminal GST; dsDNA, one strand shown
T10 sequence: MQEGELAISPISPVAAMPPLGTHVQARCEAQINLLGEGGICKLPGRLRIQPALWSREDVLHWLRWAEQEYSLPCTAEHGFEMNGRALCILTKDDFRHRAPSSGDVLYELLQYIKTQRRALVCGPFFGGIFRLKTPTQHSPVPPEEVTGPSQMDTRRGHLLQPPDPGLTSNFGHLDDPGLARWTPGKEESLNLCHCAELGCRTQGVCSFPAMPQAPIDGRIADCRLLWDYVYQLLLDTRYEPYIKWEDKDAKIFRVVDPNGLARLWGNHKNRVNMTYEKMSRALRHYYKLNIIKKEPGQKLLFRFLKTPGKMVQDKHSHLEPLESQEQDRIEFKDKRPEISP
Method in brief: as §1

[16] = target: T11, ELF5 (Homo sapiens, UniProt Q9UKW6-2 1-255); details: protein: recombinant; tags: N-terminal GST; dsDNA, one strand shown
T11 sequence: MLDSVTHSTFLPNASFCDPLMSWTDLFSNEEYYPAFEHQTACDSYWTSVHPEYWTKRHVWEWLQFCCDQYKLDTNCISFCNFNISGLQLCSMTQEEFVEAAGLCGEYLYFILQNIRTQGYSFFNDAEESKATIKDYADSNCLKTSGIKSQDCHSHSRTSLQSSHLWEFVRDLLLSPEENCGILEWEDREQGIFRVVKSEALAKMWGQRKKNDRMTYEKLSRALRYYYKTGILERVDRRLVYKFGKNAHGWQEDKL
Method in brief: as §1

[17] = target: T12, ETV3 (Homo sapiens, UniProt P41162-2 1-143); details: protein: recombinant; tags: N-terminal GST; dsDNA, one strand shown
T12 sequence: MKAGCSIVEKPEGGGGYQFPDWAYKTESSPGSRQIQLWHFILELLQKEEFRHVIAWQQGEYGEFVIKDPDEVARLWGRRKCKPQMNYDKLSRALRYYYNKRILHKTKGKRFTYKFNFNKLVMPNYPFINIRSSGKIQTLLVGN
Method in brief: as §1

[18] = target: ETV6 (Homo sapiens, UniProt P41212 1-452); details: protein: recombinant; tags: N-terminal GST; dsDNA, one strand shown
Method in brief: as §1

Sequence of ETV5 (P41161 whole entry): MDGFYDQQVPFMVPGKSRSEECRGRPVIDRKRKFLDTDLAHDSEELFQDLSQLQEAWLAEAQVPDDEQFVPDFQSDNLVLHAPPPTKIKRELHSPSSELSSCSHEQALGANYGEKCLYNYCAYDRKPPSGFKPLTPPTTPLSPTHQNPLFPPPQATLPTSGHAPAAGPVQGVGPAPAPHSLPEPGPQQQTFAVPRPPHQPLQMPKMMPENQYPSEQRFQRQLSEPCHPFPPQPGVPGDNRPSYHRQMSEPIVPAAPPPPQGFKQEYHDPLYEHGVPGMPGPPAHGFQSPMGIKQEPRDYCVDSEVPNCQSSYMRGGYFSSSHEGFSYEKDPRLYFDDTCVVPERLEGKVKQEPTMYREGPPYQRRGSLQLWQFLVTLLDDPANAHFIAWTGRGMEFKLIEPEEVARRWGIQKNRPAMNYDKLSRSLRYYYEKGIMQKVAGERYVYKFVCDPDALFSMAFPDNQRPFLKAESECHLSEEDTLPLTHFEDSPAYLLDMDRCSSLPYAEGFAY
Sequence of ETV6 (P41212 whole entry): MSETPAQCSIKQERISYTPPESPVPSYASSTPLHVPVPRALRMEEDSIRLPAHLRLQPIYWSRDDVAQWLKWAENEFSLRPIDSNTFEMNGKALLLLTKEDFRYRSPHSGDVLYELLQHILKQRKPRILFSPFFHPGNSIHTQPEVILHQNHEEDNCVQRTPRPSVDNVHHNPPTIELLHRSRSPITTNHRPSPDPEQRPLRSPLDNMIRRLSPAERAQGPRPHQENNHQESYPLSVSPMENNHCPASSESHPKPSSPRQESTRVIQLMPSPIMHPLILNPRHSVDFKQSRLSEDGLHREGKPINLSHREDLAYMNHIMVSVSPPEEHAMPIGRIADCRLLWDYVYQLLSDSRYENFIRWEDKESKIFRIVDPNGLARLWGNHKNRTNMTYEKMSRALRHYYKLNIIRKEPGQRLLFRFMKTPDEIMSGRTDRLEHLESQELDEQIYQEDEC
Sequence of CRX (O43186 whole entry): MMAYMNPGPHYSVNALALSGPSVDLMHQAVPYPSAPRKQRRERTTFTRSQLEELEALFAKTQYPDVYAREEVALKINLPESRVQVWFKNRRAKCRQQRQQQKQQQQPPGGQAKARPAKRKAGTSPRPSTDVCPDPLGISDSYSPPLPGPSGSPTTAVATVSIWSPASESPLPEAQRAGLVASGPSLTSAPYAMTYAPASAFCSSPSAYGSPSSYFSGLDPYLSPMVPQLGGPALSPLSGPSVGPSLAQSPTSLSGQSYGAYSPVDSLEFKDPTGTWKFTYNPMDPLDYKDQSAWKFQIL
Sequence of ELF4 (Q99607 whole entry): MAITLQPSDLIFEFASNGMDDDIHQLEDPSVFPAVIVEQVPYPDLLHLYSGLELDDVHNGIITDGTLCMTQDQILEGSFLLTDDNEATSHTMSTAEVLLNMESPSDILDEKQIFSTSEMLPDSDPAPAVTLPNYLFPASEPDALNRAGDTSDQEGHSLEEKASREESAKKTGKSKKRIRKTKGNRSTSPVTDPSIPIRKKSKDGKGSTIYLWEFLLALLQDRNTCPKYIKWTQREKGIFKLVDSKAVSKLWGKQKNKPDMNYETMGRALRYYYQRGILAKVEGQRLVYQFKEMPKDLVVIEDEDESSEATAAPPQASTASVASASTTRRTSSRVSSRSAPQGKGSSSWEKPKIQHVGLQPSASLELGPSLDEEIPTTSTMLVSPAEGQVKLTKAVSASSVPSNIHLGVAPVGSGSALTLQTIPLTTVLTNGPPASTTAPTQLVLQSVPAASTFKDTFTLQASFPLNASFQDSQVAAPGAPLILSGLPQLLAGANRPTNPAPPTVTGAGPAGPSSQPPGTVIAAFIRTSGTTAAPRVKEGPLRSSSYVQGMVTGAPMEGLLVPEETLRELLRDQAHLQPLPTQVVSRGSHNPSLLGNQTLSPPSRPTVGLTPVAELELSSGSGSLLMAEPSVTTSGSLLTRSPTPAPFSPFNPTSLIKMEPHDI
Sequence of HSF1 (Q00613 whole entry): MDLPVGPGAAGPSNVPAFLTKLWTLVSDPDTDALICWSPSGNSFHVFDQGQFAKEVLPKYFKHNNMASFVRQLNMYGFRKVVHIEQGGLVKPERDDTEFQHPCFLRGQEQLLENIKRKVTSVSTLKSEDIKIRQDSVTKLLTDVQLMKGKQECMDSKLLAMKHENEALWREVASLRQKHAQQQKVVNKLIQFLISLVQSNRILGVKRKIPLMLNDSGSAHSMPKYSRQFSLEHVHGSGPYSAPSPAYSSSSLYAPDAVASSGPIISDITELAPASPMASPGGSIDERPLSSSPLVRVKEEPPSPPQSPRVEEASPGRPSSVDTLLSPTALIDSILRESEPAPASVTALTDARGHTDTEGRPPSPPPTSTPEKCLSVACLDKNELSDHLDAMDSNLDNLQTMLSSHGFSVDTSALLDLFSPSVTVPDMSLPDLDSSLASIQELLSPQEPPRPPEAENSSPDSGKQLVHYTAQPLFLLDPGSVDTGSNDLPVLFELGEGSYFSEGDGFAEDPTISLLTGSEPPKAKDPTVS
Sequence of ETV1 (P50549 whole entry): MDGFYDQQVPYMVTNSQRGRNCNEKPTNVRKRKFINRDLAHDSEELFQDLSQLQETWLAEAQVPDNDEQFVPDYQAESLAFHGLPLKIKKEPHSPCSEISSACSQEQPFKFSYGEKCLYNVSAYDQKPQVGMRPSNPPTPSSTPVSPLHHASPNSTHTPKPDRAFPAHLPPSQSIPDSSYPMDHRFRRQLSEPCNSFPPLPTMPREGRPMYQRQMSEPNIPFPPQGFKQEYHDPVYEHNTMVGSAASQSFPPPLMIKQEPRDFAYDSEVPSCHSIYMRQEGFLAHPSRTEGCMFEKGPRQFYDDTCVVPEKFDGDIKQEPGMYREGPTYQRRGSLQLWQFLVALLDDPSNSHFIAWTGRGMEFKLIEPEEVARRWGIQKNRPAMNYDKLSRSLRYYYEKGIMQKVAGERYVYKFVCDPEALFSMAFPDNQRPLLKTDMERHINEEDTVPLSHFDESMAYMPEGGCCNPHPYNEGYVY

With ATAATC the binding signal [1] was 1.1 fold enrichment (6-mer frequency, TF over GST control), the binding signal [2] was 1.17 fold enrichment (6-mer frequency, TF over GST control) and the binding signal [3] was 2.86 fold enrichment (6-mer frequency, TF over GST control). For the same sequence, the binding signal [4] was 1.16 fold enrichment (6-mer frequency, TF over GST control), the binding signal [5] was 1.13 fold enrichment (6-mer frequency, TF over GST control) and the binding signal [6] was 1.13 fold enrichment (6-mer frequency, TF over GST control). The binding signal [7] was 1.21 fold enrichment (6-mer frequency, TF over GST control), the binding signal [8] was 1.15 fold enrichment (6-mer frequency, TF over GST control) and the binding signal [9] was 4.71 fold enrichment (6-mer frequency, TF over GST control). The binding signal [10] was 1.12 fold enrichment (6-mer frequency, TF over GST control), the binding signal [11] was 1.2 fold enrichment (6-mer frequency, TF over GST control) and the binding signal [12] was 1.16 fold enrichment (6-mer frequency, TF over GST control). For the same sequence, the binding signal [13] was 1.16 fold enrichment (6-mer frequency, TF over GST control), the binding signal [14] was 1.17 fold enrichment (6-mer frequency, TF over GST control) and the binding signal [15] was 1.14 fold enrichment (6-mer frequency, TF over GST control). For the same sequence, the binding signal [16] was 1.13 fold enrichment (6-mer frequency, TF over GST control), the binding signal [17] was 1.15 fold enrichment (6-mer frequency, TF over GST control) and the binding signal [18] was 1.19 fold enrichment (6-mer frequency, TF over GST control).
